Molecules are shown by their SMILES. Calls of active or inactive are those of the source. How the source made its calls: active means hit-call score of the fitted dose curve at least 0.9, where 1 is the maximum; inactive means score below 0.9.

A short description of the experiment: ATG_E_Box_CIS: Attagene CIS-FACTORIAL HepG2 Assay for human Enhancer Box (E-box) (AID 2282936). The settings on record: HepG2 E-box cis-reporter transcription, actives raise or lower the signal. In a few lines: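 HepG2 cells transiently transfected with multiplexed cis-element reporter units, dosed 24 h; reporter mRNA quantified by RT-PCR, 6-FAM labelling, HpaI digestion and capillary electrophoresis. E-box (USF1) signal fitted bidirectionally vs DMSO.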
As for `Nc1c(Oc2ccccc2)cc(O)c2c1C(=O)c1ccccc1C2=O`, the outcome was inactive.
The same measure, in the same setting: as for `C=CCN=C=S`, the entry is “inactive”; as for `C[C@]12CC[C@@H](O)C[C@@H]1CC[C@@H]1[C@@H]2CC[C@]2(C)C(=O)CC[C@@H]12`, “inactive”; as for `C#CCOC(=O)/C=C(C)/C=C/CC(C)CCCC(C)C` (stereo not given), “inactive”.
On the same count and under the same terms, next, `C=C(C)[C@@H]1CC=C(C=O)CC1`: “inactive”; `CN(C)[C@@H]1C(=O)C(C(N)=O)=C(O)[C@@]2(O)C(=O)C3=C(O)c4c(O)ccc(Cl)c4[C@@](C)(O)[C@H]3C[C@@H]12`: “inactive”; `Cc1cc(C)cc(C)c1`: “inactive”.
Still for that read-out and setting: as for `O=c1[nH]c2ccccc2n1C1CCN(CCCC(c2ccc(F)cc2)c2ccc(F)cc2)CC1`, the entry is “inactive”; as for `C=CCCl`, “inactive”; as for `C1CN2CCN1CC2`, “inactive”.
With `COCC(=O)N(c1c(C)cccc1C)[C@H](C)C(=O)OC`, the outcome was inactive.
Same read-out and setting: as for `CCCSP(=S)(OCC)Oc1ccc(SC)cc1` (stereo not given), the entry is “inactive”; as for `CCOc1ccc(N)cc1`, “inactive”.
Same read-out and setting: next, `COc1ccc([N+](=O)[O-])cc1O`: “inactive”.
For `OC(Cc1ccccc1Cl)(Cn1[nH]cnc1=S)C1(Cl)CC1` (stereo not given), the outcome was inactive.
Consider `CC(C)(C)c1ccccc1O`, for which the result was inactive.
On the same count and under the same terms, next, `CC(C)[N+](=O)[O-]`: “inactive”; `CCCCCCCCCCCCc1cccc(S(=O)(=O)O)c1`: “inactive”.
Broadly, the AC50 is the midpoint of the concentration-response curve, whichever way the signal moves. With `O=C(CCl)Nc1ccccc1`, the concentration at half-maximal activity (AC50) is 73.5 µM (active).
As to `CC(C=O)Cc1ccc2c(c1)OCO2` (stereo not given), the result was inactive.
Still for that read-out and setting: next, `BrCCCCBr`: “inactive”.
Regarding `CC(C)O.CC(C)O.OCCN(CCO)CCO.OCCN(CCO)CCO.[Ti]`, the result was inactive.
Same read-out and setting: as for `CCCCOC(C)=O`, the entry is “inactive”.
For `Cc1ccc(OP(=O)(Oc2ccc(C)cc2C)Oc2ccc(C)cc2C)c(C)c1`, the AC50 was 25.1 µM (active).
As to `CC(C)(C)c1ccc(CCOc2ncnc3ccccc23)cc1`, the outcome was inactive.
In the case of `CCOc1cc(C=O)ccc1O`, the result was inactive.
Turning to `Clc1cc(C(Cl)(Cl)Cl)cnc1Cl`, the AC50 was 4.54 µM (active).
Turning to `CCCCS(=O)(=O)Cl`, the result was inactive.
Still for that read-out and setting: as for `N#Cc1ccccc1N`, the entry is “inactive”.
As to `OCCN(CCO)CCO`, the result was inactive.
Still for that read-out and setting: next, `BrCC(Br)c1ccccc1` (stereo not given): “inactive”; `C=CC(Cl)CCl` (stereo not given): “inactive”.
Turning to `O=[N+]([O-])c1ccc(Cl)c([N+](=O)[O-])c1`, the AC50 was 6.14 µM (active).
In the case of `CCC(C)(C#N)N=NC(C)(C#N)CC` (stereo not given), the result was inactive.
In the case of `CC(C)(C1CCC(O)CC1)C1CCC(O)CC1` (stereo not given), the outcome was inactive.
Consider `C=CC(=O)NC(C)(C)CC(C)=O`, for which the result was inactive.
Consider `Cc1cc(SCc2sc(-c3ccc(C(F)(F)F)c(F)c3)nc2C)ccc1OCC(=O)O`, for which the result was inactive.
With `c1ccc2sc(SNC3CCCCC3)nc2c1`, the result was inactive.
For `CCOC(=O)C(SP(=S)(OC)OC)c1ccccc1` (stereo not given), the result was inactive.
Same read-out and setting: as for `c1csc(-c2ccc(-c3cccs3)s2)c1`, the entry is “inactive”.

The values above are taken from PubChem BioAssay (EPA / NIEHS).
